# Results: the supplement of paper PMC7156485
# Where a name gives a salt, the structure may show the parent alone. A number with no mark means an inactive call.
# Test system: TDF
# Assay: H1.0 immunofluorescence intensity relative to DMSO (% of DMSO); higher = stronger H1.0 induction, active = 120 or more
# Settings: concentration: 10 µM; 24 h
# Outline: (§1)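 Compounds were applied at 10 µM for 24 h at 37 °C, in triplicate, to HCC1569 and TDF cells. The cells were then fixed and stained for H1.0, and nuclei were counterstained with DAPI. Nuclear H1.0 intensity or cell number is reported relative to the plate control as a percent, taking the median of replicates. Smoothing for positional effects was applied to HCC1569 values only.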
# 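Further: TDF is a line of transformed human dermal fibroblasts of mesenchymal origin.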
row,Compound,H1.0 immunofluorescence intensity
1,O=c1cc(N2CCOCC2)oc2c1ccc1ccccc12 [DNA-PK Inhibitor II],92.5
2,CC1(C(=O)O)CCC2(C)CCC3(C)C(=CC(=O)C4C5(C)CCC(O)C(C)(C)C5CCC43C)C2C1 (stereo unspecified),98.4
3,COc1cc2c(cc1OC)-c1cc(=Nc3c(C)cc(C)cc3C)n(C)c(=O)n1CC2.Cl [Trequinsin hydrochloride],85
4,CC(C)(C)NCC(O)COc1nsnc1N1CCOCC1 (stereo not drawn) [S(-)-Timolol maleate],93
5,CC(O)C1C(=O)N2C(C(=O)O)=C(SC3CNC(C(=O)N(C)C)C3)C(C)C12 (stereo unspecified) [Meropenem],97

# Test system: HCC1569
# Assay: H1.0 immunofluorescence intensity relative to DMSO (% of DMSO); higher = stronger H1.0 induction, active = 140 or more
# Settings: concentration: 10 µM; 24 h
# Outline: as §1
row,Compound,H1.0 immunofluorescence intensity
1,O=c1ccc2ccc(O)c(O)c2o1 [Daphnetin],95.2
2,CCNC(=O)N1CCN(CCCC(c2ccc(F)cc2)c2ccc(F)cc2)CC1.Cl [Amperozide hydrochloride],99
3,CCCCCC(O)C=CC1C(O)CC(O)C1CCCCCCC(=O)O (stereo unspecified) [Prostaglandin F1a],97.7
4,O=C(O)CC/C=C\C[C@H]1CO[C@@H](c2ccccc2Cl)O[C@H]1c1ccccc1O,108
5,CCCCCC=CCC=CCC=CCC=CCCCC(=O)OC(COCCCCCCCCCCCCCCCC)COP(=O)([O-])OCC[N+](C)(C)C (stereo unspecified) [Arachidonyl-PAF],93.4
6,CCC(=C(c1ccccc1)c1ccc(OCCN(C)C)cc1)c1ccccc1.O=C(O)CC(O)(CC(=O)O)C(=O)O [Tamoxifen citrate],146 (active)
